Only some compounds are listed: those with a hit (about 2.6% of all), similar ones and a draw of the others.
PKA-R1A activ: activates the PKA-R1A holoenzyme complex | P00514+P68181 | PKA-R1A dissociation, Cy5-IP20 fluorescence polarization; scaled: DMSO 0%, 113 µM cGMP 100% | activation, % at 11.4 µM | 0.083% of 340,000 active | AID 504707;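 active means percent activation above the mean of all tested compounds plus 3 SD, cut at about 19% in these data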;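 further: higher means more PKAc released from R1A so a rise in polarization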
PKA-R2B activ: activates the human PKA-R2B holoenzyme complex | P22694+P31323 | PKA-R2B holoenzyme dissociation, Cy5-IP20 fluorescence polarization; R2B truncated from residue 108, S112A mutant; 0% DMSO only, 100% 113 µM cGMP | activation, % at 11.4 µM | 0.079% of 340,000 active | AID 504700;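 active means activation above a cutoff set at the mean over all compounds plus 3 SD, cut at about 18% in these data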;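 further: higher means more holoenzyme dissociation and a rise in polarization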
Target sequence (P31323 whole entry, looked up, other chains not shown, the tested form may be a part): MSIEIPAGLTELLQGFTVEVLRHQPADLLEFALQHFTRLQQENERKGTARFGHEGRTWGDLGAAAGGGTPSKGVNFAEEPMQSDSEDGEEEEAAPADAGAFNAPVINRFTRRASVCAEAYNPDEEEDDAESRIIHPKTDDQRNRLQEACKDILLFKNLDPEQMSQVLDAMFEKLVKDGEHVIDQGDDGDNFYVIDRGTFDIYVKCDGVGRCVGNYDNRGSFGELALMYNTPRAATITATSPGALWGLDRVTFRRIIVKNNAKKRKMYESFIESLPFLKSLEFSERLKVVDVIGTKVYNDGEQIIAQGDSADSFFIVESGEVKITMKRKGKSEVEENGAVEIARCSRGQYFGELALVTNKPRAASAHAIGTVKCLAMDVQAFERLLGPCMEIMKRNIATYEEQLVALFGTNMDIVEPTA
PAFAH1B2 FP inh: PAFAH1B2 (human) inhibition. recombinant PAFAH1B2, FP-rhodamine activity probe, fluorescence polarization. inhibition, % at 3.39 µM. 1.2% of 340,000 active. AID 492953;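 active means inhibition above the mean of all tested compounds plus 3 SD, cut at about 24% in these data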;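 further: 0% = enzyme with DMSO and 100% = wells lacking PAFAH1B2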
pPAFAH FP inh: inhibitors of human plasma PAF acetylhydrolase (pPAFAH); Q13093; recombinant pPAFAH, FP-rhodamine probe fluorescence polarization; inhibition, % at 3.39 µM; 1.5% of 330,000 active;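 active means inhibition above the mean inhibition across the screen plus 3 SD, cut at about 25% in these data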;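 further: inhibitors block binding of the rhodamine activity-based probe so polarization drops; 0% = enzyme with DMSO and 100% = wells lacking pPAFAH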
PAFAH1B3 inh: PAFAH1B3 (human) inhibition; Q15102; recombinant PAFAH1B3, FP-rhodamine probe, fluorescence polarization; inhibition, % at 3.39 µM; 0.28% of 340,000 active;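 active means inhibition above the screen-wide average of all tested compounds plus 3 SD, cut at about 25% in these data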;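 further: 0% = enzyme with DMSO only and 100% = wells lacking PAFAH1B3 protein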
Target sequence (Q15102 whole entry, looked up): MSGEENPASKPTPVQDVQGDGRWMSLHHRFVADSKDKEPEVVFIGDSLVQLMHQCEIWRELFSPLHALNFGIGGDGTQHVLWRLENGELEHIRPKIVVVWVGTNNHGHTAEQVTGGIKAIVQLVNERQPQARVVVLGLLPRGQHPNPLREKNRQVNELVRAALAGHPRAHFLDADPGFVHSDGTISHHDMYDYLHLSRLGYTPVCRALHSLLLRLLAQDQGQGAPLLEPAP
PAFAH2 inh: PAFAH2 (human) inhibition; inhibition, % at 3.39 µM; Q99487; 0.99% of 340,000 active; recombinant PAFAH2, FP-rhodamine activity probe, fluorescence polarization; AID 492956;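 active means inhibition above the mean over all tested compounds plus 3 SD, cut at about 30% in these data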;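 further: inhibitors block probe labeling of enzyme so polarization drops; 0% = enzyme with DMSO and 100% = wells lacking PAFAH2 protein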
PAFAH2 confirm: confirmation of human PAFAH2 inhibitors | shares compounds with PAFAH2 inh | recombinant PAFAH2, FP-rhodamine activity probe, fluorescence polarization | inhibition, % at 3.39 µM | 65% of 2,300 active;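 active means mean inhibition over three repeats above a set limit taken from the earlier primary screen, cut at about 30% in these data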;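 further: inhibitor blocks binding of rhodamine activity probe so polarization falls; 0% = enzyme with DMSO and 100% = wells lacking PAFAH2 protein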
Active calls of the source: *; x = no result given.

SMILES | PKA-R1A activ | PKA-R2B activ | PAFAH1B2 FP inh | pPAFAH FP inh | PAFAH1B3 inh | PAFAH2 inh | PAFAH2 confirm
Cc1ccc(NC(=O)COC(=O)CCC(=O)c2cccs2)cc1S(=O)(=O)N1CCOCC1 | -1.8 | -6.5 | 4.8 | 6.5 | 9.1 | -1.1 | x
NS(=O)(=O)c1ccc(N2N=C(c3ccccc3)CC2c2ccccc2Cl)cc1 (configuration not stated) | -10.8 | -2.7 | -1.8 | 6.2 | 4.8 | -3.3 | x
O=C(CN1C(=O)NC2(CCCCCCC2)C1=O)Nc1ccc(OC(F)F)cc1 | -5.2 | -11.4 | 4.5 | 0.3 | 7.5 | 2.1 | x
COc1ccc(NC(=O)COC(=O)c2cc(C)oc2C)cc1OC | -3.0 | -6.1 | 6.1 | 3.9 | 2.2 | 5.9 | x
CCOc1ccc(C(=O)OCn2nnc3ccccc3c2=O)cc1OC | -1.8 | -2.3 | 0.6 | 1.4 | 8.7 | 63.0* | 51.7*
CCN(CC)S(=O)(=O)c1ccc2c(c1)nc(CCC(=O)OCC(=O)N1CCc3ccccc31)n2C | -4.2 | 3.3 | 5.2 | 3.2 | 7.2 | 70.7* | 81.6*
COc1ccc(C(=O)O/N=C(\N)Cc2cccs2)cc1OC | -0.5 | 0.0 | 1.6 | 12.7 | 6.2 | 78.5* | 76.3*
COc1ccc(CCNC(=O)COC(=O)/C=C/c2ccc(OC)cc2OC)cc1 | -4.0 | -2.2 | 4.8 | 19.5 | 12.5 | 71.5* | 58.2*
CC(C)(C)c1nc[nH]c(=O)c1Br | 0.4 | 11.1 | 5.4 | 7.7 | 5.0 | 62.8* | 41.1*
Oc1cccc(/C=N/Nc2ncnc3c2ncn3Cc2ccccc2)c1 | 5.1 | -8.7 | 8.0 | -0.1 | 3.0 | -6.0 | x
COC(=O)c1cc(S(=O)(=O)N2CCC(C)CC2)ccc1F | -6.7 | -1.9 | 19.5 | 0.3 | 5.9 | -9.3 | x
Cc1cc(NC(=O)/C=C/c2ccccc2)c(C(C)C)cc1O | 1.3 | 14.0 | -2.6 | 1.7 | -0.6 | -4.8 | x
CC(C)NC(=O)COC(=O)c1ccc(O)cc1 | -1.9 | -8.0 | 3.4 | -4.0 | 4.7 | 47.9* | 24.4
CCN(CC)S(=O)(=O)c1ccc(N2CCOCC2)c(NC(=O)c2nn(C(C)C)c(=O)c3ccccc23)c1 | -3.7 | -6.0 | x | x | x | x | x
Cn1cccc1C(=O)NC(=O)COC(=O)c1ccc(O)cc1 | 1.8 | 1.5 | -0.2 | -1.9 | 2.0 | 52.5* | 45.1*
COc1ccc(OC)c(/C=C/C(=O)OCC(=O)NCc2cccs2)c1 | 7.5 | -4.3 | 2.7 | -1.7 | 9.1 | 45.9* | 50.4*
Cc1noc(C)c1NC(=O)N(C)C[C@H]1Oc2c(NC(=O)C3CC3)cccc2C(=O)N([C@H](C)CO)C[C@@H]1C | 5.6 | 5.2 | 8.7 | 2.5 | 5.7 | 1.6 | x
CCOC(=O)C1(C(=O)OCC)C(C)CC(=O)N1c1ccccc1OC (configuration not stated) | 3.2 | 0.9 | x | x | x | x | x
Cc1ccc(C2OC34CCCCCC3C(C#N)(C(=N)O4)C2(C#N)C#N)cc1 (configuration not stated) | -11.3 | -1.7 | -0.8 | 1.0 | -0.2 | 3.1 | x
O=C(COC(=O)c1ccc(O)cc1)NCCCc1ccccc1 | -2.3 | -2.0 | 2.6 | x | 2.0 | 31.9* | 22.2
CC(C)(C)OC(=O)C[C@H]1C/C=C\C[C@@H](CC(=O)NCCO)C(=O)N[C@H](Cc2ccccc2)COC1=O | -1.8 | -11.6 | 3.5 | -1.6 | 0.9 | 8.3 | x
Nc1c(/C=C2/C=CC(=O)C(O)=C2)c(=O)nc2sc(CC(=O)N3CCCC3)nn12 | -12.2 | -4.2 | 13.2 | 21.2 | 4.9 | 7.9 | x
Cc1ccc(NC(=O)Cc2nnc(SCC(=O)NC3CCCC3)n2C)c(C)c1 | -7.0 | 9.5 | 2.4 | 6.3 | 5.8 | 1.7 | x
COc1cc(/C=C/C(=O)OCC(=O)N2CCc3ccccc3C2)ccc1O | -0.1 | -4.4 | -0.1 | 7.6 | 8.4 | 35.0* | 35.5*
Cc1cccc(NC(=O)Cc2nc(-c3c[nH]c(C(=O)N4CCCC4)c3)cs2)c1 | -4.0 | 2.2 | -2.5 | x | 0.0 | 35.2* | 12.1
SMILES | PKA-R1A activ | PKA-R2B activ | PAFAH1B2 FP inh | pPAFAH FP inh | PAFAH1B3 inh | PAFAH2 inh | PAFAH2 confirm
O=C(COC(=O)c1c[nH]c(=O)[nH]c1=O)Nc1cccc([N+](=O)[O-])c1 | -6.8 | -4.2 | 2.2 | -1.2 | 8.5 | 30.8* | 22.9
Cc1cc(C)cc(NC(=O)COC(=O)c2ccc(CN3CCCC3=O)cc2)c1 | 10.6 | 8.3 | 4.7 | 14.0 | -1.9 | 86.1* | 85.2*
O=C(COC(=O)/C=C/c1ccccc1[N+](=O)[O-])NCC(F)(F)F | -10.9 | -1.9 | -2.9 | 16.1 | 3.7 | 29.9* | 16.2
CCOc1ccc(-c2nc3ccccc3c(=O)o2)cc1 | -2.1 | 2.6 | -4.5 | -1.4 | 3.0 | 54.2* | 60.4*
Cc1ccccc1NC(=O)CN1C(=O)NC2(CCCCCCC2)C1=O | 1.7 | -1.0 | 4.4 | x | 4.9 | 7.9 | x
O=C(COC(=O)/C=C/c1ccc2c(c1)OCO2)Nc1ccccc1 | -3.2 | -0.2 | 9.4 | 3.5 | 8.0 | 78.7* | 81.3*
Cc1ccc(C(=O)CN(C(=O)c2ccc(Cl)c(Cl)c2)N2C(=O)C3CCCCC3C2=O)cc1 (configuration not stated) | 0.5 | 7.2 | 7.0 | 2.5 | 8.1 | 34.9* | 35.1*
Cc1cccc(NC(=O)COC(=O)c2ccc3c(c2)OCO3)c1C | 5.6 | 5.9 | 1.6 | 1.6 | 10.1 | 39.8* | 42.2*
CC(=O)N(CCc1ccccc1)c1ccc2c(c1)C1CC2CCN1C(=O)OCc1ccccc1 (configuration not stated) | -0.4 | -7.4 | x | x | x | x | x
CC1CCCC(NC(=O)COC(=O)c2cccs2)C1C (configuration not stated) | -4.4 | 4.1 | 0.5 | 2.9 | 3.2 | 81.5* | 85.1*
COc1ccc(S(=O)(=O)NCC2CCCO2)cc1NC(=O)c1ccc(Cl)cc1 (configuration not stated) | 0.0 | -3.7 | -1.5 | 4.2 | 2.8 | 0.2 | x
CSCCC(NS(=O)(=O)c1ccc(Cl)cc1)C(=O)O (configuration not stated) | -5.2 | -11.4 | 4.2 | -2.4 | -0.8 | 35.4* | 28.6
CC(C)OCCCNC(=O)c1ccc(CS(=O)(=O)Cc2ccccc2F)o1 | 5.7 | 2.9 | 0.4 | 3.6 | 10.6 | -7.3 | x
COc1cccc(NC(=O)COC(=O)c2ccc3c(c2)OCCO3)c1 | 11.8 | -1.2 | x | x | x | x | x

Screening results: PubChem BioAssay, The Scripps Research Institute Molecular Screening Center
